For 35 molecules, growth results are on record in PubChem BioAssay (NCI).

Compounds without any hit were thinned out: in the full panel of roughly 83,000, 20% have a hit.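 Compound tested at a single concentration for 48 hours in 96-well plates; a percent growth value below 10 was scored as active.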 Unmarked numbers belong to inactive results. Activity calls are given as the source filed them.

In this test the test system is HT29 colon. The experiment in a line: NCI-60 one-dose screen, 48 h (100 = growth as untreated, 0 = no growth, -100 = all killed). To be noted: 10 µM.
In the case of `CCOC(=O)[C@@H]1[C@H](c2ccccc2)[C@H]([N+](=O)[O-])[C@H](c2cn(-c3ccccc3)nc2C)N1Cc1ccccc1`, the growth is 76.4%.
For `O=S(=O)(NC1c2ccccc2Oc2ccccc21)c1cc(Cl)ccc1Cl`, the growth is 91.4%.
Turning to `O=C(O)CCCCSCCCCC(=O)O`, the growth is 90.4%.
The figure for `COc1ccc(OC)c([N+](=O)[O-])c1C=O` is 55.6%; for `c1ccc(CC(NCCNC(Cc2ccccc2)c2ccccc2)c2ccccc2)cc1` (stereo not given) it is -27.7% (active); for `COc1ccc(-c2nsc3c2NC(=O)CC3c2cccc(Cl)c2)cc1` (stereo not given) it is 2.95% (active).
Consider `Oc1ccc(/C=N\Nc2ccccn2)c(O)c1`, for which the growth was 51.6%.
As for `O=c1ccc2nc(-c3ccccc3)nn(-c3ccccc3)c-2c1`, the figure is -53.5% (active); as for `COc1ccc2nc(C)cc(Nc3ccc(Cl)cc3)c2c1`, 116%; as for `COc1c(-c2c3sc(=O)[nH]c3nc3c2c(=O)[nH]n3C(C)C)cc2c(c1OC)OCO2`, 102%.
In the case of `Fc1cc(-c2ncc(-c3cc(F)c(F)c(F)c3)c(NC3CCCCCC3)n2)cc(F)c1F`, the growth was 115%.
The figure for `COc1ccc(NC(=O)CCn2cnc3c(cc(-c4ccccc4)n3-c3ccccc3)c2=O)cc1` is 102%; for `N#CCC1CCCC1` it is 105%.
`COc1ccc(-c2nnc(COc3ccc(NC(=O)Nc4cccc(C(F)(F)F)c4)cc3F)o2)cc1`: the growth was 66.8%.
With `COc1ccc(/C=C2\SC(=S)N(CCCN3CCOCC3)C2=O)c(OC)c1`, the growth was 96.2%.
The figure for `Cc1ccc2oc(=O)cc(/C(=C3/C=CC=N3)c3ccc[nH]3)c2c1` is -36.6% (active).
Take `Nc1ccccc1NC(=O)CCCCCCC(=O)Nc1ccc2c(c1)/C(=C/c1ccc[nH]1)C(=O)N2`: the growth is 48.2%.
As for `COc1ccccc1Cn1cc2c(c1-c1ccccc1)CCc1cnoc1-2`, the figure is 12.4%; as for `COc1cc(-c2nc3ccc(C)cc3[nH]2)ccc1OCc1nnc(-c2ccc(CC(C)C)cc2)o1`, 73.3%; as for `C[n+]1c(/C=C/c2c[nH]c3ccccc23)ccc2ccccc21`, 49.2%.
As for `COc1cc(Cl)cc(-c2nn(-c3cccc(NC(=O)Nc4cccc(C(F)(F)F)c4)c3)cc2-c2ccncc2)c1`, the growth was 5.75% (active).
As for `COc1cc(/C=C/C(=O)c2cc(-c3ccc(F)cc3)ccc2O)cc(OC)c1OC`, the figure is 87.1%.
For `Cc1ccc2c(c1)-c1cc(C)nn1-c1ccc(C#N)cc1O2`, the growth is 20%.
Regarding `N/C(=N\O)c1cn(C2OC(CO)C(O)C2O)c2ncnc(N)c12` (stereo not given), the growth was 7.04% (active).
As for `CC(=O)c1c(O)cc2c3c1OC(C)(C)C1CCC(C)(CC31)O2` (stereo not given), the figure is 90.6%; as for `CC(=O)Nc1ccc(Sc2ccc(NC(C)=O)cc2)cc1`, 91.2%; as for `CC(=O)N(O)c1ccc(/C=C/c2ccccc2)cc1`, 47%.
Consider `CCOc1nc(-c2ccccc2)cc2c(O)c(C(=O)N/N=C/c3ccc(OC)cc3)[nH]c(=O)c12`, for which the growth is 108%.
As for `CNC(=S)Sc1ccc([N+](=O)[O-])cc1[N+](=O)[O-]`, the growth was 4.84% (active).
The figure for `O=C(COc1ccc(Cl)cc1Cl)Oc1coc(CSc2nc3ccccc3s2)cc1=O` is 114%; for `COc1ccc(Cn2cc3c(c2-c2ccccc2)CC(C)(C)c2cnoc2-3)cc1` it is 12.5%.
In the case of `Cc1nnc2c3nnc(-c4ccc(Cl)cc4)n3c3ccccc3n12`, the growth is 103%.
The figure for `Nc1ccc(Sc2ccc3c4c2cccc4c(=O)n2c4ccccc4nc32)cc1` is 66.7%.
As for `Cc1ncc([N+](=O)[O-])n1CCOc1ccc(C(=O)/C=C/c2ccc(C(F)(F)F)cc2)cc1`, the figure is 29.7%; as for `O=C(CCc1ccccc1)N1CCN(C(=O)CCc2ccccc2)CC1`, 101%.
